The values below come from PubChem BioAssay (NCATS).

Common to all, as to test: qHTS profiling for inhibitors of Plasmodium falciparum proliferation (AID 504749); note: nearly all actives have a fitted effect of over 60% in size
What all share (conditions): P. falciparum in erythrocytes, SYBR Green DNA, 72 h; series mostly up to 28.7 µM
On the technique in general: qHTS replaces the single test concentration by a dilution series.

Experiment [1] deals with CP217. An outline of the steps: (§1)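 In a 72 h erythrocytic culture (37 C, humidified, 5% CO2) at 2.5% hematocrit and 0.3% starting parasitemia, compounds were tested; SYBR Green I in detergent lysis buffer stained parasite DNA overnight.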
The subject of experiment [2] is CP237. An outline of the steps:
as §1

The subject of experiment [3] is CP247. Summed up: as §1
In experiment [4] the test system is CP250. Summed up:
as §1

For experiment [5], the system named is CP252. Summed up: as §1
Experiment [6] deals with CP256. An outline of the steps:
as §1

The test system of experiment [7] is CP203. Summed up:
as §1

For experiment [8], the system named is CP211. An outline of the steps: as §1
Experiment [9] deals with CP238. Summed up:
as §1

For experiment [10], the system named is CP215. Summed up: as §1

Records with an inconclusive call do not appear. Calls of active or inactive are those of the source. Calls come from the whole dose curve; as a rule, active = well fitted inhibition curve with a large enough effect; inconclusive = small, poorly fitted or top-dose-only effect; inactive = flat fitted curve, though single readings scatter.
Potency is the fitted concentration of half-maximal effect.

For the compound `COc1ccc2c(c1OC)C(=O)OC2C1c2cc3c(cc2CCN1C)OCO3` (centres undefined), the Potency entry in experiment [1], in experiment [2], in experiment [3], in experiment [4], in [5] and in experiment [6] was “inactive” throughout.
As for `c1ccc(C2(N3CCCC3)CCCCC2)cc1`, the Potency is 8.91 µM (active) in experiment [1], 11.2 µM (active) in [2] and 7.94 µM (active) in [3].
On to `O=c1[nH]c(=O)n(Cl)c(=O)n1Cl`, for which the Potency entry in experiment [7], in [8], in experiment [1], in [2], in [9] and in experiment [3] was “inactive” throughout. Besides, the Potency result in experiment [4], in experiment [5] and in experiment [6] was “inactive” in each case.
Consider `CN1[C@@H]2CC[C@H]1CC(OC1c3ccccc3CCc3ccccc31)C2` (some centres undefined), for which the Potency entry in [10] and in experiment [6] was “inactive” in each case. The Potency in experiment [1] and in experiment [5] was 3.16 µM (active) throughout.
As for `CCCC(=O)OC(C(Cl)(Cl)Cl)P(=O)(OC)OC` (centres undefined), the Potency entry in experiment [7], in [1], in experiment [2], in experiment [9], in experiment [3] and in experiment [4] was “inactive” each time. Moreover, in experiment [5], the Potency entry is “inactive”.
As to `O=C(NC(=O)c1c(F)cccc1F)Nc1ccc(Cl)c(Oc2ncc(C(F)(F)F)cc2Cl)c1`, the Potency entry in [7], in [8], in experiment [1], in experiment [2], in [9] and in experiment [3] was “inactive” in each case. Further, the Potency result in experiment [4], in experiment [5] and in experiment [6] was “inactive” throughout.
For `C[C@H]1CCC[C@H](O)CCCCCc2cc(O)cc(O)c2C(=O)O1`, the Potency entry in experiment [7], in experiment [8], in experiment [9], in experiment [3], in experiment [5] and in experiment [6] was “inactive” each time.
For `c1csc(C2(N3CCCCC3)CCCCC2)c1`, the Potency entry in experiment [7], in experiment [8], in experiment [10], in experiment [1], in experiment [9] and in experiment [3] was “inactive” throughout. For the same compound, the Potency entry in [4], in [5] and in experiment [6] was “inactive” throughout.
Consider `c1cc2c(c(NC3=NCCN3)c1)CCCC2`, for which the Potency entry in experiment [1], in experiment [2], in experiment [9], in experiment [3], in experiment [4] and in [5] was “inactive” each time. Besides, the Potency result in [6] was “inactive”.
For `COc1ccc2c3c1O[C@H]1C(=O)CC[C@H]4[C@@H](C2)N(C)CC[C@]314`, the Potency result in [7], in [8], in experiment [1], in [2], in [9] and in [3] was “inactive” in each case. The Potency result in experiment [4], in experiment [5] and in experiment [6] was “inactive” in each case.
With `CCOc1ccc2c3c1O[C@H]1[C@@H](O)C=C[C@H]4[C@@H](C2)N(C)CC[C@@]341`, the Potency result in [1], in [2], in [9], in experiment [3], in [4] and in experiment [5] was “inactive” throughout. Also, in [6], the Potency result was “inactive”.
For the compound `Oc1cc(Cl)c(Cl)cc1Cl`, the Potency entry in [8], in experiment [10], in experiment [1], in experiment [2], in [9] and in [3] was “inactive” throughout. Also, the Potency entry in experiment [4], in experiment [5] and in [6] was “inactive” throughout.
In the case of `C=CCC1(C(C)CCC)C(=O)N=C(S)NC1=O` (centres undefined), the Potency entry in experiment [1], in experiment [2], in [9], in [3], in experiment [4] and in [5] was “inactive” throughout. Besides, the Potency result in experiment [6] was “inactive”.
As to `O=C1CN=C(c2ccccc2)c2cc(Cl)ccc2N1CC1CC1`, the Potency entry in [8], in experiment [10], in experiment [1], in [2], in experiment [9] and in experiment [4] was “inactive” each time. The Potency result in [5] and in experiment [6] was “inactive” throughout.
Take `CN1CCCC(=C(c2cccs2)c2cccs2)C1`: the Potency in experiment [2] is 4.47 µM (active). The Potency result in experiment [4] and in experiment [6] was “inactive” in each case.
As for `CCC1C(C)=NN=C(c2ccc(OC)c(OC)c2)c2cc(OC)c(OC)cc21` (centres undefined), the Potency entry in [7], in experiment [1], in experiment [9], in [3], in experiment [4] and in [5] was “inactive” in each case. Moreover, in experiment [6], the Potency entry was “inactive”.
For the compound `CCNC(C)Cc1cccc(C(F)(F)F)c1` (centres undefined), the Potency entry in [7], in experiment [8], in experiment [10], in experiment [1], in experiment [9] and in [3] was “inactive” each time. Also, the Potency entry in experiment [4], in [5] and in experiment [6] was “inactive” in each case.
